HP1b binding inh = inhibitors of HP1-beta chromodomain binding to methylated histone tails; hit rate 0.56% among 390,000; P83916; AlphaScreen HP1-beta / biotin-H3K9me3 peptide binding; AID 540317; Potency, µM (titrated, usually from 114 µM), for the others: at the highest dose activity change, negative = inhibition, usual class: inhibitors; also: potency is read from the fitted curve at half-maximal effect; nearly all actives have a fitted effect of over 70% in size
Target sequence (P83916 whole entry, looked up): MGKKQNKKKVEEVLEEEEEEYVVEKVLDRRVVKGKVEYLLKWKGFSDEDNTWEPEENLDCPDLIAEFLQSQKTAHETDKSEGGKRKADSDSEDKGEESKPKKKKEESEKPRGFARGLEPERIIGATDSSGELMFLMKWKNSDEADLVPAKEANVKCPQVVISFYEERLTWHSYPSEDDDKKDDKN
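Compound inhibition of the preformed complex between 50 nM HP1-beta and 50 nM biotinylated H3K9me3 peptide was read by AlphaScreen. Buffer was PBS pH 7.4 with 0.01% Tween-20. Incubations ran 30 min at room temperature, with 10 ug/mL donor/acceptor beads.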
Six1-Eya2 blk = Six1/Eya2 interaction inhibition; hit rate 0.56% among 360,000; AlphaScreen GST-Six1/His-Eya2 binding, biochemical; hits give low values; AID 651725; Q15475+O00167; activity change, % (concentration not given with the values); in the data active = activity change below about -65%; inconclusive = mostly about -30% to -63%; also: % is scaled to controls: 0 for no effect and ±100 for the full control effect
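Six1/Eya2 binding was read as AlphaScreen signal after compounds were pinned into GST-Six1 plus His-tagged Eya2 (5X stock 250/500 nM) in pH 8.0 Tris/NaCl/TCEP buffer, beads added, then incubated 1 h, 37 C, dark.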
CtBP-E1A blk = blocks the CtBP interaction with E1A | AID 651724 | AlphaScreen GST-E1A/His-CtBP binding, 1536-well; hits give low values | hit rate 0.49% among 340,000 | activity change, % (test concentration not listed); in the data active = activity change below about -65%; inconclusive = mostly about -30% to -63%; also: % is scaled to controls: 0 for no effect and ±100 for the full control effect
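GST-E1A and His-tagged CtBP (125 nM each as 5X stock) were preincubated with pin-transferred compound for 2 h at 37 °C in the dark, then glutathione donor and nickel acceptor beads were added for 1 h before AlphaScreen reading.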
BAZ2B block = BAZ2B (human) inhibition. Q9UIF8. AlphaScreen BAZ2B-H3K14Ac peptide displacement. Potency, µM (highest dose often 114 µM), for the others: top-dose activity change, negative = inhibition, most hits filed as inhibitors. hit rate 4.4% among 360,000. AID 504333; also: potency is read from the fitted curve at half-maximal effect; % is scaled to controls: 0 for no effect and ±100 for the full control effect; nearly all actives have a fitted effect of over 60% in size
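Complex of BAZ2B and biotin-H3K14Ac (50 nM apiece) forms over 30 min at RT, then faces library compounds up to 110 uM for another 30 min; AlphaScreen beads added, 20 min dark incubation, luminescence read.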
G9a inh = inhibitors of human histone lysine methyltransferase G9a | Q96KQ7 | G9a H3K9 monomethylation, AlphaScreen, 2 h | Potency, µM (highest dose often 102 µM), inactives show at the top dose activity, negative = inhibition, most hits filed as inhibitors | hit rate 8.8% among 350,000; also: potency is read from the fitted curve at half-maximal effect; % is scaled to controls: 0 for no effect and ±100 for the full control effect; nearly all actives have a fitted effect of over 75% in size
Target sequence (Q96KQ7 913-1193 limits assumed): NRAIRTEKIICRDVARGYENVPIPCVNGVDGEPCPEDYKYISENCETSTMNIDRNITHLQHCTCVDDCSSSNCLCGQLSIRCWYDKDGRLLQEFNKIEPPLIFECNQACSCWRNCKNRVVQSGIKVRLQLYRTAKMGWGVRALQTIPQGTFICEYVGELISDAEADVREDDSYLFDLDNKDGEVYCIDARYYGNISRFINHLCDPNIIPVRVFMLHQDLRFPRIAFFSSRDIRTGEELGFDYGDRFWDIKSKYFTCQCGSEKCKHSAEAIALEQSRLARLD
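Enzyme 20 nM + cpd, 15 min RT; add b-H3K9 pep 500 nM / SAM 20 uM; 2 h RT; anti-H3K9me1 Ab 0.5 ug/mL + SA donor / anti-rabbit acceptor beads 20 ug/mL each, 10 min; AlphaScreen read.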
JMJD2A Tudor inh = blocks the human JMJD2A Tudor domain. AlphaScreen JMJD2A-Tudor / H3K4me3 peptide binding. AID 504339. hit rate 4.4% among 390,000. Potency, µM (highest dose often 114 µM), for the others: at the top dose activity change, negative = inhibition, actives largely listed as inhibitors. O75164; also: potency is read from the fitted curve at half-maximal effect; % is scaled to controls: 0 for no effect and ±100 for the full control effect; nearly all actives have a fitted effect of over 50% in size
* marks the source's active call; other numbers are inactive results; ? = inconclusive; . = not tested or not shown; [ ] = dose if it differs, or a comment. Rows were chosen to be rich in hits. Some 10% of all compounds tested hit in one or more screens of this group. Unless noted, calls follow the shape of the dose curve; as a rule, active = well fitted inhibition curve with a large enough effect; inconclusive = small, poorly fitted or top-dose-only effect; inactive = no such curve, though single readings can be large or run the other way.

SMILES	HP1b binding inh	Six1-Eya2 blk	CtBP-E1A blk	BAZ2B block	G9a inh	JMJD2A Tudor inh
COc1cccc(/C=N/Nc2ncnc3scc(-c4ccccc4)c23)c1O	-1%	-93*	-5	13µM*	?	45µM*
COC(=O)c1ccc(/C=C/C(=O)OCC(=O)Nc2sccc2C(N)=O)cc1	21%	?	-69*	.	.	-12%
CC(O)CSc1nc2c(c(=O)[nH]c(=O)n2C)n1Cc1ccccc1Cl (stereo not drawn)	2%	6	8	2%	45µM*	-13%
CCCCn1nnnc1NCc1ccc(N2CCCC2)cc1	-19%	-9	-23	?	-40%[12.7 µM]	?
C/C(=N\NC(=O)C(c1ccccc1)c1ccccc1)c1ccccn1	13%	-12	-15	-7%	20%	-22%
CCCCCOc1ccc(/C=C/C(=O)Nc2sc(C(C)=O)c(C)c2C(=O)OCC)cc1OC	46%	.	.	-2%	15%[59 µM]	-7%
CCC(O)C1CCN(C(=O)c2ccc(OC3CCN(Cc4ccccn4)CC3)cc2)CC1 (stereo not drawn)	34%	0	-5	-33%	-8%	2%
Cc1ccc(NC2=C(Cl)C(=O)c3ccccc3C2=O)cc1	-20%	-10	11	?	79µM*	?
O=C1NC[C@H](CCCCN2C[C@H](Cc3ccc(O)cc3)N(CCc3ccc(O)cc3)C(=O)C2=O)N(CC2CCCCC2)C1=O	.	13	18	.	.	.
COc1ccc(-c2nc3cnc(N4CCN(C)CC4)nc3n(Cc3cccc(OC)c3)c2=O)cc1	.	.	.	.	6%[0.501 µM]	.
OCCNCC(O)Cn1c2ccccc2c2ccccc21 (stereo not drawn)	54%	9	9	-18%	3%	-25%
O=C(O)[C@H](Cc1ccccc1)NC(=O)N1CCOCC1	20%	6	6	-6%	50µM*	0%
O=C(CC1CCCCC1)NC1CCCC1	43%	-2	-4	12%	7%[2.33 µM]	4%
OCCCn1c(-c2ccccc2)n[nH]c1=S	24%	7	6	-3%	7.9µM*	28µM*
Cc1cccc(NC(=O)CN2C(=S)NC(C)(C)CC2C)c1 (stereo not drawn)	-1%	-9	1	2%	20µM*	-10%
CC1=C(C(=O)N(C(C)C)C(C)C)CC(CC(=O)NCc2cccc3ccccc23)C(=O)N1Cc1ccc(F)cc1 (stereo not drawn)	.	6	16	.	.	.
NCCCC[C@@H]1NC(=O)c2cc([N+](=O)[O-])cc(I)c2SC[C@@H](C(=O)NCC(N)=O)NC(=O)CNC1=O	50%	12	0	-9%	32µM*	-22%
CCCCCCCCCc1nc2sc3c(c2c(=O)n1NC(=O)c1ccccc1[N+](=O)[O-])CC(C)(C)OC3	-1%	-4	0	-36%	71µM*	?
CCOc1ccc2nc(NC(=O)CSc3nc4c(c(=O)n(C)c(=O)n4C)n3C(C)C)sc2c1	17%	-6	6	-3%	-24%[59 µM]	-15%
CCOc1ccc2ncc(C(=O)c3ccc(OC)cc3)c(N3CCN(CC)CC3)c2c1	12%	-8	?	?	45µM*	-33%
Cn1nnnc1N=N/C(=N/Nc1ccccc1)c1ccccc1	28µM*	-27	-24	1.3µM*	.	1.6µM*
CCC(Oc1ccccc1OC)C(=O)N1CC(=O)Nc2ccccc21 (stereo not drawn)	10%	5	-5	-5%	10%	-23%
CC(OC(=O)Cc1ccccc1F)C(=O)Nc1ccc(Cl)cn1 (stereo not drawn)	44%	3	4	8%	?	-5%
Cc1[nH]n(-c2ccc(Br)cc2)c(=O)c1C=Nc1ccc(S(=O)(=O)Nc2nccs2)cc1	19%	-29	?	?	25%	?
COC(=O)/C(C#N)=C/c1c(N2CCN(c3ccccc3)CC2)nc2ccccn2c1=O	-20%	-19	-17	?	79µM*	?
SMILES	HP1b binding inh	Six1-Eya2 blk	CtBP-E1A blk	BAZ2B block	G9a inh	JMJD2A Tudor inh
CN1C(=O)C2(OCC(COc3ccc(Cl)cc3)O2)c2ccccc21 (stereo not drawn)	62%	11	9	15%	10%[59 µM]	28%
COc1cccc(OC)c1C(=O)Nc1cccnc1	70%	-1	.	-11%	3%	4%
COc1cc(C=NCc2ccccc2)ccc1O	.	-17	1	.	.	.
COC(=O)C1=C(CSc2nc3c(cc2C#N)CN(C)CC3)OC(N)=C(C#N)C1c1ccccc1F (stereo not drawn)	-19%	-18	-29	?	14µM*	?
COc1ccc(/C=C/C(=O)NC(=S)Nc2ccc(S(=O)(=O)Nc3cc(OC)ncn3)cc2)cc1	7%	-25	?	-20%	40µM*	-20%
O=C(CSc1ccccc1C(=O)N1CCCCC1)NCC1CCCCC1	35%	6	2	-1%	-10%	-30%
CCN(CC)CCN(C(=O)c1ccc2c(c1)OCCO2)c1nc2c(Cl)cccc2s1	-15%	-12	-3	?	50µM*	?
Cc1noc(C)c1CCC(=O)N1CCCC(CCC(=O)NCc2ccc(F)c(F)c2)C1 (stereo not drawn)	?	-8	.	-24%	?	100µM*
CN(C)c1ccc(CN(CC2CCCO2)C(=O)c2ccc(Br)cc2)cc1 (stereo not drawn)	?	.	.	40µM*	14µM*	50µM*
O=C(c1ccc(NC(=S)NCc2ccco2)cc1)N1CCOCC1	10%	-13	-26	-18%	45µM*	-7%
CC(O)CN(C)C (stereo not drawn)	.	.	.	.	-28%[12.7 µM]	.
NC(=O)NCCCC(=O)NCC(c1ccccc1Cl)c1c[nH]c2ccccc12 (stereo not drawn)	11%	-1	.	-27%	-2%	-28%

Assay outcomes (PubChem)
